87 compounds from PMC4336329 (PLoS ONE, 2015) can be followed below.

The campaign covered roughly 310,000 compounds. About 14,000 (4.5%) showed an effect of 50% or more. The effect is printed as a negative number. What follows is part of a selection rich in strong results, with near analogues and random picks from the rest.
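Also: peak tail current of the secondary pulse compared with the same well before compound.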

The target of this assay is human ether-à-go-go-related gene (hERG) potassium channel (human, UniProt Q12809). Description: primary screen, population patch clamp on CHO cells stably expressing hERG; higher = less effect of the substance.
Sequence of human ether-à-go-go-related gene (hERG) potassium channel (Q12809 whole entry, looked up): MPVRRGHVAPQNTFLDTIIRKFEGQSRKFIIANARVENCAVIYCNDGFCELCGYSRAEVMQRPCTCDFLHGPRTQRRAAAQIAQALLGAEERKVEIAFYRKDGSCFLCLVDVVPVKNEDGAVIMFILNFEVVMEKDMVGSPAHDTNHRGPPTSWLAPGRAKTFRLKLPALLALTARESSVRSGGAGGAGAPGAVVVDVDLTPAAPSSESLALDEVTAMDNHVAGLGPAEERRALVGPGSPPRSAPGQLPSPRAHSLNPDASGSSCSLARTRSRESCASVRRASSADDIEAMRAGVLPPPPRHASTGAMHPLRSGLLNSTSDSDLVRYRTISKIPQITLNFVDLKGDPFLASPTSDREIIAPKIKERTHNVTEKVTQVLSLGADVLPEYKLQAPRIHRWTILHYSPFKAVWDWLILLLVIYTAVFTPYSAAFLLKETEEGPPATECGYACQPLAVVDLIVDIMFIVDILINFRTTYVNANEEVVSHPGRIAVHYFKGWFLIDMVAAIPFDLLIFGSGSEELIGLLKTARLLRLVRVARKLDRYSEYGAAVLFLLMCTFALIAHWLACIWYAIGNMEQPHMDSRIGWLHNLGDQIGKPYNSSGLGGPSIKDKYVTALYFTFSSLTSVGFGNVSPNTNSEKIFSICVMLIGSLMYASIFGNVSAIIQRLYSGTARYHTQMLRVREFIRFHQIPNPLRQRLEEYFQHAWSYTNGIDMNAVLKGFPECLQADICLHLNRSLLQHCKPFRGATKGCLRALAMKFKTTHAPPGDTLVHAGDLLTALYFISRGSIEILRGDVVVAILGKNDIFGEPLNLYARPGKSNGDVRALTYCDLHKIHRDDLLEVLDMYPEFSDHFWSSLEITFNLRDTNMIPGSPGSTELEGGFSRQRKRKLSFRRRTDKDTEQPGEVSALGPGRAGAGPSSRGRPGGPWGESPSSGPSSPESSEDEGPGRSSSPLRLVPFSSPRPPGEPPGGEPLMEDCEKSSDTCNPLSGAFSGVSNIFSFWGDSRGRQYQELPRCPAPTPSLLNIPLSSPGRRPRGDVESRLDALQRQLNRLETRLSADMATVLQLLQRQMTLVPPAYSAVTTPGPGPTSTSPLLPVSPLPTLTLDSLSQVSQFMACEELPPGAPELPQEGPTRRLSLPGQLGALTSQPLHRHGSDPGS
In the case of `COc1ccccc1N(C)S(=O)(=O)c1ccc(C(=O)NC(C)c2ccccc2)cc1` (stereo not drawn), the “hERG current change (%, negative = inhibition) at 10uM” value was -43.7%. In the case of `CCCCCC(=O)N1CCN(CCN=CC2=C(O)CC(c3ccc(OC)c(OC)c3)CC2=O)CC1` (stereo not drawn), the “hERG current change (%, negative = inhibition) at 10uM” value was -78.8%. Take `CC(C)c1ccc(CN2CCN(C(=O)CSc3nnnn3C3CC3)CC2)cc1`: the “hERG current change (%, negative = inhibition) at 10uM” value is given as -28.1%. Consider `COc1cccc(-c2cn(-c3cccc(C(F)(F)F)c3)c(=S)[nH]2)c1`, for which the “hERG current change (%, negative = inhibition) at 10uM” value came out at 20.4%.

On to `Cl.c1ccc(OCCOCCN2CCc3ccccc3C2)cc1`, for which the “hERG current change (%, negative = inhibition) at 10uM” value is listed as -42.8%. `COc1ccc(N2CCN(CC(O)COc3ccccc3[N+](=O)[O-])CC2)cc1.Cl` (stereo not drawn): the “hERG current change (%, negative = inhibition) at 10uM” value is on record as -44.1%. Then `Cc1cc(C)c(OCC(O)CN2CCN(C(=O)c3ccccc3)CC2)c(C)c1.O=C(O)C(=O)O` (stereo not drawn), with -46.4%. For `Cc1cc(N/N=C2\CC(C)CC(C)(C)C2)nc2ccccc12` (stereo not drawn), the “hERG current change (%, negative = inhibition) at 10uM” value came out at -7.04%. Then `C/C=C\C=C/C(=O)Nc1cccc(C2=NOC3(C2)C[C@@H](C(N)=O)N(C(=O)COc2ccc(Cl)cc2)C3)c1` (stereo partly drawn), with -7.47%.

Consider `CCn1cc(C(=O)NCC(OC)OC)c(=O)c2cc(S(=O)(=O)N3CCCC3)ccc21`, for which the “hERG current change (%, negative = inhibition) at 10uM” value was 10.3%. For `COc1ccc(N2CCN(C(=O)c3cccnc3)CC2)c([N+](=O)[O-])c1` the value was -70.8%; for `Cc1ccc2oc(=O)cc(CN3CCN(Cc4ccccc4)CC3)c2c1`, -56.8%.

For `CCOc1ccc(OCCOCCN2CCc3ccccc3C2)cc1`, the “hERG current change (%, negative = inhibition) at 10uM” value was -74.8%. For `CC(=O)Nc1cc(C(C)C)c(O)c(C(C)C)c1` the value was -4.37%; for `CCOC(=O)C(C)n1nc(-c2ccccc2)c2ccccc2c1=O` (stereo not drawn), 15.9%. Then `CC(C)NC(=O)CSc1nc2[nH]ncc2c(=O)[nH]1`, with 15.6%; and `Cc1oc(-c2ccc(Cl)cc2)nc1CN1CCCC(C(=O)NCc2cccnc2)C1` (stereo not drawn), with -60.8%; and `CC(=O)Nc1ccc(S(=O)(=O)NNC(=O)c2cccc(Br)c2)cc1`, with 15.9%.

On to `CCOCc1nnc(NC(=O)CSCc2ccccc2)s1`, for which the “hERG current change (%, negative = inhibition) at 10uM” value was -1.7%.

On to `C[N+]1(C)C2CCC1CC(OC(=O)c1ccco1)C2.[Br-]` (stereo not drawn), for which the “hERG current change (%, negative = inhibition) at 10uM” value is 7.81%. For `Cc1ccc(C(=O)Nn2cnnc2)cc1Cl` the value was 16.3%. Then `CCN(Cc1ccccc1)C(=O)CCS(=O)(=O)c1ccc2c(c1)n(C)c(=O)c(=O)n2C`, with -15%; and `O=[N+]([O-])c1ccc(CSC2=NCCS2)cc1`, with -15.3%; and `O=c1[nH]c(=S)[nH]c2scc(-c3ccc(Br)cc3)c12`, with 16.3%.

Regarding `O=C(C1CCC(CNS(=O)(=O)c2cccc3nsnc23)CC1)N1CC=C(c2ccccc2)CC1` (stereo not drawn), the “hERG current change (%, negative = inhibition) at 10uM” value is recorded as -10.3%. For the compound `O=S(=O)(Nc1cccc2c1CCCC2)c1ccc(Cl)cc1`, the “hERG current change (%, negative = inhibition) at 10uM” value is reported as -9.87%. Turning to `Cc1ccc2c(c1)N(C(=O)CCC(=O)N1CCN(c3cccc(C)c3C)CC1)CCO2`, the “hERG current change (%, negative = inhibition) at 10uM” value was -18.7%. Then `O=C1CC(c2cccc(Cl)c2)CC(O)=C1C=NC1CCCC1` (stereo not drawn), with -59.8%. `O=C(NCCCn1ccnc1)c1ccc(C(F)(F)F)cc1`: the “hERG current change (%, negative = inhibition) at 10uM” value is -10.8%. Then `O=C(NCc1ccc(Cl)cc1)C1CCCN(c2cnccn2)C1` (stereo not drawn), with -66.5%. Then `Cc1ccc(NC(=O)CN2CCCC2)cc1.Cl`, with 19.1%. For the compound `Cc1cccc(C)c1NC(=O)/C(C#N)=C/c1ccsc1`, the “hERG current change (%, negative = inhibition) at 10uM” value is -13.2%. Then `CCCCc1ccc(N=N/C(C(=O)Nc2ccccc2OC)=C(/C)O)cc1`, with -8.51%; and `OCCCNC(=S)Nc1ccc(Oc2ccccc2)cc1`, with 1.06%; and `Cc1ccc2c(c1)N(CC(=O)N1CCN(c3nc4ccccc4s3)CC1)C(=O)C(C)O2` (stereo not drawn), with -54.5%. Then `COC(=O)c1ccc(C(=O)OC)c(NC(=S)N2CCN(c3ccccc3)CC2)c1`, with -19.1%.

Regarding `Cc1ccc(S(=O)(=O)N(C)C)cc1NC(=O)COC(=O)c1c(-c2ccccc2)noc1C`, the “hERG current change (%, negative = inhibition) at 10uM” value is recorded as -24.8%. For `CN1CCN(c2ccccc2NC(=O)c2ccc(-c3cccc([N+](=O)[O-])c3)o2)CC1` the value was -51.8%; for `CCN(Cc1ccccc1)Cc1ccc(OCc2ccccc2)c(OC)c1`, -31.2%; for `Cc1ccc(C(=O)N2CCN(S(=O)(=O)c3ccc(C)cc3)CC2)cc1`, -20.1%. Then `NC(=O)C1CCCc2c1n(Cc1ccccc1)c1ccccc21` (stereo not drawn), with -14.7%. As to `COc1ccc(S(=O)(=O)N2CCCC(C(=O)Nc3ccc(NC(=O)c4ccccn4)cc3)C2)cc1` (stereo not drawn), the “hERG current change (%, negative = inhibition) at 10uM” value is recorded as 4.17%.

Turning to `O=c1c2cc(NC(=S)NC3CC3)ccc2nc2n1CCCCC2`, the “hERG current change (%, negative = inhibition) at 10uM” value is given as 0.786%. For `O=C(c1ccc2nccnc2c1)N1CCCC(N2CCN(c3ccc(F)cc3)CC2)C1` (stereo not drawn), the “hERG current change (%, negative = inhibition) at 10uM” value worked out at -9.66%.

As to `COc1cccc(CC2(CO)CCN(Cc3cccn3-c3cccnc3)CC2)c1`, the “hERG current change (%, negative = inhibition) at 10uM” value stood at -47.7%.

Turning to `O=C(CCCn1c(SCc2ccccc2F)nc2ccccc2c1=O)NCC1CCCO1` (stereo not drawn), the “hERG current change (%, negative = inhibition) at 10uM” value is -14%. For `COc1cccc(/C=N/NC(=O)c2ccc(N3CCCC3=O)cc2)c1`, the “hERG current change (%, negative = inhibition) at 10uM” value is on record as -19.8%.

`Cc1ccc(/C=N/NC(=O)c2cc(C)oc2C)cc1`: the “hERG current change (%, negative = inhibition) at 10uM” value is on record as 4.58%. For the compound `CCN(CC)c1ccc(/C=N/NC(=O)CNC(=O)c2ccc3c(c2)OCCO3)cc1`, the “hERG current change (%, negative = inhibition) at 10uM” value is -5.14%. For `CC(=O)c1cc(F)c(N2CCN(c3ccc([N+](=O)[O-])cc3F)CC2)cc1C` the value was -12.3%; for `CCS(=O)(=O)c1nc(S(=O)(=O)c2ccc(Cl)cc2)c(N2CCCC2)s1`, 10.5%; for `Cc1ccc(C(=O)N2CCN(c3ccc(NC(=O)c4cccnc4Cl)cc3)CC2)cc1`, -27.8%. In the case of `Cc1nc(NCCCO)c(C#N)c2c1COC(C)(C)C2`, the “hERG current change (%, negative = inhibition) at 10uM” value is on record as -15%. Then `Cc1ccn2c(=O)nc(SCC(=O)N3CCC(C)CC3)nc2c1`, with -18.4%. For the compound `O=C(NC1CC1)c1cccc(Oc2ccccc2)c1`, the “hERG current change (%, negative = inhibition) at 10uM” value was 1.52%. Then `O=C(c1ccc(Cl)c(S(=O)(=O)N2CCCCC2)c1)N1CCCC(C(F)(F)F)C1` (stereo not drawn), with -31.8%; and `Cc1ccc2c(c1)C(=O)N(CCCCO)C2=O`, with 20.1%; and `O=C(c1cccs1)N(C(=O)c1cccs1)c1ccccn1`, with 9.68%. Then `CCC(CO)NS(=O)(=O)c1cc(-c2nn(C)c(=O)c3ccccc23)ccc1C` (stereo not drawn), with -3.69%; and `CN1CCN(c2ccc([N+](=O)[O-])cc2Cl)CC1`, with -52.2%.

Consider `CS(=O)(=O)c1ccc(C(=O)CN2C(=O)NC3(CCCc4ccccc43)C2=O)cc1` (stereo not drawn), for which the “hERG current change (%, negative = inhibition) at 10uM” value is -51.5%.

As to `COc1ccc(OC)c(-n2c(SCC(C)=O)nnc2-c2cccc(S(=O)(=O)N(C)C)c2)c1`, the “hERG current change (%, negative = inhibition) at 10uM” value is -16.9%. In the case of `O=C1[C@@H]2[C@H](C(=O)N1n1cnnc1)[C@H]1C=C[C@@H]2C1`, the “hERG current change (%, negative = inhibition) at 10uM” value is on record as 11.5%. Then `Cn1c(=O)n(C)c2cc([N+](=O)[O-])c(N3CCN(C(=O)c4ccc(Cl)cc4)CC3)cc21`, with -65.9%; and `NS(=O)(=O)c1cccc(C(=O)NC2CCSc3ccccc32)c1` (stereo not drawn), with 7.91%. Then `O=C(CN1C(=O)C2C3C=CC(C4CC34)C2C1=O)Nc1cccc2ncccc12` (stereo not drawn), with 0.881%; and `CNC(=O)C1CCN(S(=O)(=O)c2c(C)noc2/C=C/c2cccc(C)c2)CC1`, with 10.2%; and `Cc1ccccc1Cn1nc(C)c(NC(=O)c2nc3n(n2)C(C(F)F)CC(C)N3)c1C` (stereo not drawn), with 0.0862%. As to `Cc1ccc(-c2nn(-c3ccccc3)cc2/C=C2\SC(=S)N(CCCCCC(=O)O)C2=O)o1`, the “hERG current change (%, negative = inhibition) at 10uM” value was 15.1%.

For `CCOC(=O)c1c(CN2CCCCC2)oc2ccc(OC)cc12`, the “hERG current change (%, negative = inhibition) at 10uM” value is -61.6%. Then `CCN(CC)CCCNC(=S)N(Cc1cccnc1)Cc1cc2cc(C)cc(C)c2[nH]c1=O`, with 22.9%; and `COc1ccc(CN(C)C(=O)COC(=O)c2ccc3c(c2)OCO3)cc1OC`, with -3.84%; and `CCOC(=O)N1CCC(NS(=O)(=O)c2ccc(C#N)cc2)CC1`, with -2.64%. Consider `O=C(NCc1ccco1)NC12CC3CC(CC(C3)C1)C2`, for which the “hERG current change (%, negative = inhibition) at 10uM” value is reported as 14.5%. Then `O=[N+]([O-])c1ccc(OCCCCCN2CCOCC2)cc1`, with -58.6%; and `O=C(Nc1cccc2ccccc12)NC1CCCCC1O` (stereo not drawn), with 0.227%; and `COC(=O)c1ccccc1NC(=O)c1ccc(COc2cccc3ccccc23)o1`, with 0.342%. For `COc1ccc(CNC(=O)COC(=O)/C=C/c2cccc(Br)c2)cc1OC` the value was 30.1%.

Regarding `Cl.O=C(COc1ccccc1F)NC1CCN(Cc2ccccc2)CC1`, the “hERG current change (%, negative = inhibition) at 10uM” value is -38.5%. Then `COc1cccc(CNC(=O)CCNS(=O)(=O)c2cccs2)c1`, with -5.11%; and `CN(C)S(=O)(=O)c1ccc2c(c1)C(=NO)c1cc(S(=O)(=O)N(C)C)ccc1-2`, with 14.7%; and `O=C(c1ccc(N2CCN(C3CC(=O)N(c4ccc(F)cc4)C3=O)CC2)cc1)c1cccnc1` (stereo not drawn), with -50.6%. Then `COc1ccccc1CNC(=O)C1CCC(=O)N(CCCc2ccccc2)C1` (stereo not drawn), with -9.31%; and `Cc1ccc(CN(Cc2cc3cccc(C)c3[nH]c2=O)C(=S)NCCCN(C)C)cc1`, with -65%. For `Cc1nonc1C1CCCN1Cc1cn[nH]c1-c1ccc2c(c1)OCO2` (stereo not drawn) the value was -25.6%. Turning to `COc1ccc(S(=O)(=O)N2CCCCCC2)cc1C(=O)N(C)Cc1ccccc1F`, the “hERG current change (%, negative = inhibition) at 10uM” value is listed as -53.2%. Then `O=S(=O)(c1cccc(-c2nnc(SCc3ccc(Cl)cc3)o2)c1)N1CCCCC1`, with 10.7%.
